From PubChem BioAssay (NCATS)
Inconclusive results are not listed. Entries that show only a call come without a potency. The source made the active and inactive calls. Unless noted, the call rests on the fitted dose curve.

Experiments:
[1] = qHTS assay for measurement of the activity of small molecule inhibitors on Zika virus induced Caspase-3 activity in human iPSC derived neural progenitor cells (hNPCs) (AID 1224857; active means well fitted inhibition curve with a large enough effect; further: nearly all actives have a fitted effect of over 65% in size); conditions: hNPCs ZIKV-induced caspase-3/7, Caspase-Glo luminescence, 6 h; series mostly up to 45.7 µM
How it was run: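 After overnight (16–20 h) culture at 350 cells/well, hNPCs get compound, then ZIKV 2 FFU/cell one hour later. Six hours on, Caspase-Glo 3/7 is added and luminescence measured.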

[2] = qHTS assay for measurement of the activity of small molecule inhibitors on Zika virus induced Caspase-3 activity in human astrocytoma cells (AID 1224859; active means well fitted inhibition curve with a large enough effect); conditions: SNB-19 ZIKV-induced caspase-3/7, luminescence, 6 h; series mostly up to 45.7 µM
How it was run: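 Inhibition of Zika-induced caspase-3/7 activity: SNB-19 cells, 1 h compound pretreatment, ZIKV 2 FFU/cell for 6 h at 37 C, Caspase-Glo luminescence read-out.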

[3] = Natriuretic polypeptide receptor (hNpr1) antagonism - Pilot counterscreen GloSensor control cell line (AID 1347045); conditions: HEK293 cGMP GloSensor cells, SNP-stimulated luminescence, 20 min; series mostly up to 38.3 µM; further: potency means the concentration at half of the fitted maximal effect
How it was run: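 This counterscreen uses HEK293 cells expressing the GIP/pGS-40F cGMP biosensor. Compound-treated cells are challenged with 50 uM sodium nitroprusside, and the luciferase signal is compared before and after stimulation.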

[4] = biological target: Atrial natriuretic peptide receptor 1 (Homo sapiens) (UniProt P16066); test: Natriuretic polypeptide receptor (hNpr1) antagonism - Pilot screen (AID 1347049); conditions: hNpr1 cells, antagonist mode cGMP read-out; series mostly up to 57.5 µM;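 further: agonist-evoked cGMP luminescence read 20 min after hNppA addition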; further: potency means the concentration at half of the fitted maximal effect
How it was run: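 HEK293 cells co-expressing hNpr1 and the GloSensor pGS-40F cGMP luciferase sensor were preloaded with 2% GloSensor reagent for 2 h. Compounds were added for 30 min at room temperature, then cells were stimulated with 0.1 nM hNppA for 20 min before luminescence readout.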

[5] = biological target: Atrial natriuretic peptide receptor 2 (Homo sapiens) (UniProt P20594); test: Natriuretic polypeptide receptor (hNpr2) antagonism - Pilot subtype selectivity assay (AID 1347050); conditions: NPR2-expressing cells, cGMP antagonist-mode read-out; series mostly up to 38.3 µM; further: potency means the concentration at half of the fitted maximal effect
How it was run: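 cGMP-sensor HEK293/hNpr2 cells; 2% GloSensor reagent 2 h RT; compounds 30 min; baseline luminescence read; 1 nM hNppC agonist 20 min RT; final luminescence read by CCD camera. Antagonism = reduced post-agonist signal.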

[6] = qHTS profiling of the MIPE4 collection as inhibitors of Plasmodium falciparum (DD2) proliferation (AID 743345; call rule not given here); conditions: P. falciparum Dd2 in erythrocytes, SYBR Green DNA, 72 h; at 28.5 µM (top of the series)
How it was run: (§1)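 Erythrocytes infected with P. falciparum (0.3% parasitemia, 2.5% hematocrit) incubated with compounds 72 h at 37 C, 5% CO2. Lysis with saponin/Triton buffer containing SYBR Green I, overnight at room temperature in the dark; DNA fluorescence (485/535 nm) normalised to 0.29 uM artemisinin and DMSO.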

[7] = qHTS profiling of the MIPE4 collection as inhibitors of Plasmodium falciparum (DD2) proliferation (Rep 2) (AID 743346; call rule not given here); conditions: P. falciparum Dd2 in erythrocytes, SYBR Green DNA, 72 h; at 28.5 µM (top of the series)
How it was run: as §1

[8] = qHTS profiling of the MIPE4 collection as inhibitors of Plasmodium falciparum (HB3) proliferation (AID 743347; call rule not given here); conditions: P. falciparum HB3 in erythrocytes, SYBR Green DNA, 72 h; at 28.5 µM (top of the series)
How it was run: as §1

Atrial natriuretic peptide receptor 2 (Homo sapiens), sequence (P20594 whole entry, looked up): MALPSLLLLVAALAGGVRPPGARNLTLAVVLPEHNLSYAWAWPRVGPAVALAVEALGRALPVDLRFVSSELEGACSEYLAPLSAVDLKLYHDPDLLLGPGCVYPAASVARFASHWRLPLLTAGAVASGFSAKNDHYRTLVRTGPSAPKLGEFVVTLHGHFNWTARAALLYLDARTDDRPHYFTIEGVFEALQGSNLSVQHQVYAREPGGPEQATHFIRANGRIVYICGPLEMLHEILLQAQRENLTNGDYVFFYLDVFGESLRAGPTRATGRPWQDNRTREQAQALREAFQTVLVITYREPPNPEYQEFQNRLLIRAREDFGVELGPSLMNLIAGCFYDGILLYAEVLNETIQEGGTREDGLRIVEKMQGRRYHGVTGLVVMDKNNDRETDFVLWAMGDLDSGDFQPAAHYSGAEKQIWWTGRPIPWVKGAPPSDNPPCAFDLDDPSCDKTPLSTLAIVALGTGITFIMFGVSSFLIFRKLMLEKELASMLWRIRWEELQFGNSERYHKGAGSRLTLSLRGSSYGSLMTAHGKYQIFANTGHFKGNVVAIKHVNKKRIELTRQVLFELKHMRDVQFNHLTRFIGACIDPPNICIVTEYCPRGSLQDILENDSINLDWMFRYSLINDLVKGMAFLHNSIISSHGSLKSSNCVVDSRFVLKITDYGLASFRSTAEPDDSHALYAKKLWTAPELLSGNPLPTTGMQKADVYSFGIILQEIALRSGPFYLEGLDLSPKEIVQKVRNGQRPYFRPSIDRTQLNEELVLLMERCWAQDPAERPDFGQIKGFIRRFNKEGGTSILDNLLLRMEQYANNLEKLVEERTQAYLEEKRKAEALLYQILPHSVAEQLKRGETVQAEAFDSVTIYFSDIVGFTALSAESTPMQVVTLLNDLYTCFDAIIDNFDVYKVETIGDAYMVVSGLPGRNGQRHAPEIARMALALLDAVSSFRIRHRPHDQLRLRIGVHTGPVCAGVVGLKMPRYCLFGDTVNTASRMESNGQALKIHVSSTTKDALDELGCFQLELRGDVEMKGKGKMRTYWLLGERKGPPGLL
Atrial natriuretic peptide receptor 1 (Homo sapiens), sequence (P16066 whole entry, looked up): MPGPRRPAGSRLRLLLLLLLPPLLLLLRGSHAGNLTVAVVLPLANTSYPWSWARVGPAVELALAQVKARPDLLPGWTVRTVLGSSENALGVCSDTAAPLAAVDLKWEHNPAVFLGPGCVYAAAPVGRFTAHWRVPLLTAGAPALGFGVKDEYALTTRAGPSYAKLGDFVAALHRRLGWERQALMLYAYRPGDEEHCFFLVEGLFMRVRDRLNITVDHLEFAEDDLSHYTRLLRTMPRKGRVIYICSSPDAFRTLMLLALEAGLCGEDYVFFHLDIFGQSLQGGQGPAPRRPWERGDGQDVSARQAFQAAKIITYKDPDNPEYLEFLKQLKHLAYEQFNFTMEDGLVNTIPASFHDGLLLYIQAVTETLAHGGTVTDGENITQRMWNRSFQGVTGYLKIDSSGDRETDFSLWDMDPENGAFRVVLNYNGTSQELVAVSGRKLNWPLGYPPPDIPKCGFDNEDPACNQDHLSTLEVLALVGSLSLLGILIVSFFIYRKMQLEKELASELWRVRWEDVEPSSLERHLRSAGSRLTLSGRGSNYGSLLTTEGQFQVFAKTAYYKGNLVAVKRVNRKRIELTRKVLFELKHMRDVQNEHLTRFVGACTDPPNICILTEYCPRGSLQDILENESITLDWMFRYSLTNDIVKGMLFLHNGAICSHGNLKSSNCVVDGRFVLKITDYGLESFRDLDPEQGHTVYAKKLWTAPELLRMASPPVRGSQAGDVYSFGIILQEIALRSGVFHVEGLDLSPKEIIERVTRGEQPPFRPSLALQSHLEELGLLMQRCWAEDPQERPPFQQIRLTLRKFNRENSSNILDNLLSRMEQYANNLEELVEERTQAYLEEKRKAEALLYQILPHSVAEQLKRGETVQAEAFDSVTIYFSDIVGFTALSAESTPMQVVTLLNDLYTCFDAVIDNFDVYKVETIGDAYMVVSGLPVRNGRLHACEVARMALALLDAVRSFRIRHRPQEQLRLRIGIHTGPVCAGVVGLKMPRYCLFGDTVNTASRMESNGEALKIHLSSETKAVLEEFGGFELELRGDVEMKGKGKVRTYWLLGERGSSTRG

| Structure (SMILES) | Potency [1] | Potency [2] | Potency [3] | Potency [4] | Potency [5] | parasite growth remaining, % of DMSO control (lower = more inhibition) [6] [%] | parasite growth, % of control (lower = inhibition) [7] [%] | growth, % of control [8] [%] |
| --- | --- | --- | --- | --- | --- | --- | --- | --- |
| CC(C)NC[C@H](O)COc1ccc(CC(N)=O)cc1 | inactive | inactive | inactive | inactive | inactive |  |  |  |
| O=C(O)/C=C/c1ccc(O)c(O)c1 | inactive | inactive | inactive | inactive | inactive |  |  |  |
| CO/N=C(\C(=O)N[C@@H]1C(=O)N2C(C(=O)O)=C(CSc3nc(=O)c(O)nn3C)CSC12)c1csc(N)n1 (some centres undefined) | inactive | inactive | inactive | inactive | inactive |  |  |  |
| Cn1cc(C(F)(F)F)nc1-c1ccc(OCC(O)CNCCOc2ccc(O)c(C(N)=O)c2)cc1 (centres undefined) | inactive | inactive | inactive | inactive | inactive |  |  |  |
| O=c1ccn([C@@H]2O[C@H](COP(=O)(O)OP(=O)(O)O)[C@@H](O)[C@H]2O)c(=O)[nH]1 | inactive | inactive | inactive | inactive | inactive |  |  |  |
| Cn1ccnc1 | inactive | inactive | inactive | inactive | inactive |  |  |  |
| CC(N)=NCCCC[C@@H](N)C(=O)O | inactive | inactive | inactive | inactive | inactive |  |  |  |
| O=C(O)C1=CCCN(CCON=C(c2ccccc2)c2ccccc2)C1 | inactive | inactive | inactive | inactive | inactive |  |  |  |
| N[C@H](C(=O)O)[C@H](O)C(=O)O | inactive | inactive | inactive | inactive | inactive |  |  |  |
| Nc1nc2ccc(Cl)cc2c2nc(-c3ccco3)nn12 | inactive | inactive | inactive | inactive | inactive |  |  |  |
| NCCCNCCCCNCCCN | inactive | inactive | inactive | inactive | inactive |  |  |  |
| CCCCCCCCCCCCCCC[C@H](O)[C@H](N)CO | inactive | inactive | inactive | inactive | inactive |  |  |  |
| C=CCn1c(=O)c2c(nc(-c3ccc(S(=O)(=O)O)cc3)n2C)n(C)c1=O | inactive | inactive | inactive | inactive | inactive |  |  |  |
| [Li+] | inactive | inactive | inactive | inactive | inactive |  |  |  |
| N[C@H](C(=O)O)c1cc(O)cc(O)c1 | inactive | inactive | inactive | inactive | inactive |  |  |  |
| CCN1C(=O)C=CC1=O | inactive | inactive | inactive | inactive | inactive |  |  |  |
| O=C(O)C1CN(CCCP(=O)(O)O)CCN1 (centres undefined) | inactive | inactive | inactive | inactive | inactive |  |  |  |
| CN1CCN(c2nc3cc(C(F)(F)F)ccc3n3cccc23)CC1 | inactive | inactive | inactive | inactive | inactive |  |  |  |
| CC(N)(Cc1ccc(O)c(O)c1)C(=O)O (centres undefined) | inactive | inactive | inactive | inactive | inactive |  |  |  |

| Structure (SMILES) | Potency [1] | Potency [2] | Potency [3] | Potency [4] | Potency [5] | parasite growth remaining, % of DMSO control (lower = more inhibition) [6] [%] | parasite growth, % of control (lower = inhibition) [7] [%] | growth, % of control [8] [%] |
| --- | --- | --- | --- | --- | --- | --- | --- | --- |
| CC(C)(C)c1cc(/C=C(\C#N)C(N)=S)cc(C(C)(C)C)c1O | inactive | inactive | 1.17 µM (active) | 3.38 µM (active) | 4.65 µM (active) |  |  |  |
| Nn1nnc2ccccc21 | inactive | inactive | inactive | inactive | inactive |  |  |  |
| CC(C)(C)NCC(O)COc1cccc2[nH]c(=O)[nH]c12 (centres undefined) | inactive | inactive | inactive | inactive | inactive |  |  |  |
| COC(=O)C1=C(C)NC(C)=C([N+](=O)[O-])C1c1ccccc1C(F)(F)F (centres undefined) | inactive | inactive | inactive | inactive | inactive |  |  |  |
| Oc1cc(O)c2c(c1)O[C@H](c1ccc(O)c(O)c1)[C@@H](O)C2 | inactive | inactive | inactive | inactive | inactive |  |  |  |
| CCCCCCC/C=C\CCCCCCCCC(=O)O | inactive | inactive | inactive | inactive | inactive |  |  |  |
| NC(N)=[N+]1CCc2ccccc2C1 | inactive | inactive | inactive | inactive | inactive |  |  |  |
| CC(=O)[C@H]1CCC2C3CC=C4C[C@@H](OS(=O)(=O)O)CC[C@]4(C)C3CC[C@@]21C (some centres undefined) | inactive | inactive | inactive | inactive | inactive |  |  |  |
| CCCC[C@@]1(C2CCCC2)Cc2cc(OCC(=O)O)c(Cl)c(Cl)c2C1=O | inactive | inactive | inactive | inactive | inactive |  |  |  |
| CN(C)C(=O)/N=N/C(=O)N(C)C | inactive | inactive | inactive | inactive | inactive |  |  |  |
| C=CCNc1ncnc2ccc(Br)cc12 | inactive | inactive | inactive | inactive | inactive |  |  |  |
| NC1CONC1=O (centres undefined) |  |  |  |  |  | 99.7 | 78.4 | 106 |
| Cc1nc(N=Nc2ccc(S(=O)(=O)O)cc2S(=O)(=O)O)c(COP(=O)(O)O)c(C=O)c1O |  |  |  |  |  | 100 | 213 | 93.6 |
| Cc1nc(N=Nc2cc(S(=O)(=O)O)c3cc([N+](=O)[O-])cc(S(=O)(=O)O)c3c2)c(COP(=O)(O)O)c(C=O)c1O | inactive | inactive |  | inactive | inactive |  |  |  |
| O=c1cc(-c2ccccc2F)[nH]c2cc3c(cc12)OCO3 | inactive | inactive |  | inactive | inactive |  |  |  |
| Cc1ccc2c(c1)C(N1CCN(C)CC1)=Nc1cccnc1N2 | inactive | inactive |  | inactive |  |  |  |  |
| NC1CCN(O)C1=O (centres undefined) | inactive | inactive |  | inactive | inactive |  |  |  |
| N=C(N)c1ccc(OCCCCCOc2ccc(C(=N)N)cc2)cc1 (tested in a mixture with another compound) | inactive | inactive |  | inactive | inactive |  |  |  |
| N[C@@H](Cc1ccc(F)cc1)C(=O)O | inactive | inactive |  | inactive | inactive |  |  |  |
